Test results: PubChem BioAssay (NCATS)
“And” between values parts separate entries of the source, which are not always exact repeats. Equal entries are not always repeated. Values without a mark were called inactive. Inconclusive results are not listed. Where a call stands in place of a potency, no number is given. The source made the active and inactive calls. Unless noted, calls follow the shape of the dose curve; as a rule, active = well fitted curve in the direction sought with a large enough effect; inconclusive = small, poorly fitted or top-dose-only effect, or another doubt; inactive = no such curve, though single readings can be large; an effect the other way counts as inactive or inconclusive.

Key:
[1] = Cell Viability - BJ (AID 421; calls by dose curve;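 also: potency is read from the fitted curve at half-maximal effect; cells exposed to compound for 40 hours at 37 °C before readout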); conditions: BJ fibroblast viability, qHTS
Summary of the method: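 Quantitative HTS: ATP depletion in BJ cells after 40 hr compound exposure in complete culture medium, detected with CellTiter-Glo; AC50 from standard Hill fits.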

[2] = Cell Viability - HepG2 (AID 433; calls by dose curve;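 also: potency is read from the fitted curve at half-maximal effect; cells exposed to compound for 40 hours; potency for ATP loss meaning cytotoxicity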); conditions: qHTS
Summary of the method: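 Read-out is luciferase-based quantitation of cellular ATP as a measure of viable HepG2 cells after 40 h treatment at 37 °C. Signal decrease is scaled between DMSO-only and 100 uM tamoxifen controls, with AC50 fitted by the Hill equation.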

[3] = Cellular Toxicity (caspase-3) MRC-5 (AID 659); conditions: MRC-5 cells, luminescence, normalized: DMSO 0%, 10 µM staurosporine 100%; series mostly up to 91.7 µM;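 also: cells exposed to compound for 16 h at 37 °C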
Summary of the method: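 Concentration-dependent caspase 3/7 activation is measured in human normal lung fibroblasts (MRC-5) following 16-hour treatment. AC50 values come from standard Hill-equation modeling of luminescence normalized to DMSO and 10 uM staurosporine.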

[4] = Cellular Toxicity (caspase-3) N2a (AID 665); conditions: N2a cells, luminescence, normalized: DMSO 0%, 10 µM staurosporine 100%; series mostly up to 92.2 µM;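 also: compound exposure lasted 16 h at 37 °C before readout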
Summary of the method: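 Plated mouse neuroblastoma N2a cells received titrated compounds for 16 h in complete medium. Caspase activity was then detected with a peptide-aminoluciferin luminescent reagent.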

[5] = Cellular Toxicity (caspase-3) Renal Proximal Tubule (AID 667); conditions: renal proximal tubule cells; series mostly up to 91.7 µM;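 also: cells exposed to compound for 16 hours at 37 °C before detection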
Summary of the method: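 AC50 derived by standard Hill fit of concentration-response data, normalized between DMSO basal and 10 uM staurosporine as 100% stimulation. Cells: primary rat kidney proximal tubule, 16 h treatment at 37 °C.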

[6] = Cell Viability - LYMP2-001 (AID 921); conditions: LYMP2-001 lymphoblastoid cell viability; series mostly up to 92.2 µM;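 also: cells exposed to compound for 24 h at 37 °C; nearly all actives have a fitted effect of over 70% in size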; also: potency is read from the fitted curve at half-maximal effect
Summary of the method: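 Steps: seed 2500 lymphoblastoid cells/well; 5 hr, 37 C; add compound; 24 hr, 37 C; CellTiter-Glo reagent, 30 min room temperature; read luminescence. Concentration-response modeled by Hill equation for AC50.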

[7] = MultiTox-Fluor Cytotoxicity Assay - LYMP1-002 - Live Cells (AID 955); conditions: LYMP1-002 lymphoblastoid live-cell protease fluorescence viability; series mostly up to 46.1 µM;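 also: cells exposed to compound for 16 hours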
Summary of the method: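 Cytotoxicity in the human lymphoblastoid line LYMP1-002 is measured as loss of live-cell protease activity after 16 h treatment in complete culture medium. AC50 is derived from Hill-equation fits of qHTS concentration-response data.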

[8] = MultiTox-Fluor Cytotoxicity Assay - LYMP1-003 - Live Cells (AID 962); conditions: LYMP1-003 lymphoblastoid cells, MultiTox-Fluor live-cell protease fluorescence; series mostly up to 92.2 µM;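 also: cells exposed to compound for 16 hours at 37 °C; cytotoxic hits lower the live-cell protease signal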
Summary of the method: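 Cells plated at 2500 per well and incubated 5 hr; compounds added and incubated 16 hr at 37 C; MultiTox-Fluor reagent added for 60 min at room temperature; fluorescence of liberated AFC measured at 405/510 nm.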

[9] = Cell Viability - LYMP1-003 - Assay at 24 hr (AID 963); conditions: LYMP1-003 lymphoblastoid cell viability; series mostly up to 92.2 µM
Summary of the method: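 Acute toxicity in LYMP1-003 lymphoblastoid cells: 24 hr compound treatment at 37 C, ATP measured with CellTiter-Glo after 30 min at room temperature. AC50 derived by fitting the Hill equation to qHTS titrations.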

[10] = Cell Viability - LYMP2-017 (AID 972); conditions: LYMP2-017 lymphoblastoid cell viability; series mostly up to 92.2 µM;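 also: cells exposed to compound for 24 hours at 37 °C; nearly all actives have a fitted effect of over 55% in size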; also: potency is read from the fitted curve at half-maximal effect
Summary of the method: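 Steps: plate 2500 lymphoblastoid cells per well; incubate 5 hr at 37 C; add compound across a concentration series and incubate 24 hr at 37 C; add CellTiter-Glo and read luminescence after 30 min at room temperature; fit Hill curves for AC50.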

[11] = Cell Viability - LYMP2-021 (AID 974); conditions: LYMP2-021 lymphoblastoid cells viability; series mostly up to 92.2 µM;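 also: compound exposure lasts 24 hours at 37 °C; nearly all actives have a fitted effect of over 55% in size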; also: potency is read from the fitted curve at half-maximal effect
Summary of the method: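 Concentration-response cytotoxicity in a human lymphoblastoid line: 24 hr treatment at 37 C in complete culture medium, tetraoctylammonium bromide as positive control, luminescent ATP quantitation as viability measure.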

[12] = Cell Viability - LYMP2-025 (AID 976); conditions: LYMP2-025 lymphoblastoid cell viability; series mostly up to 92.2 µM;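 also: cells exposed to compound for 24 h at 37 °C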; also: potency is read from the fitted curve at half-maximal effect
Summary of the method: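 In qHTS format, LYMP2-025 lymphoblastoid cells in complete culture medium received compound for 24 hr; ATP-based CellTiter-Glo signal gave viability, with AC50 derived by Hill equation.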

[13] = Cell Viability - LYMP2-006 (AID 978); conditions: LYMP2-006 lymphoblastoid cell viability, qHTS; series mostly up to 92.2 µM;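 also: cells exposed to compound for 24 hours; nearly all actives have a fitted effect of over 60% in size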; also: potency is read from the fitted curve at half-maximal effect
Summary of the method: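 Cells are seeded at 2500 per well and rested 5 hr at 37 C. Compounds are added across a concentration series for 24 hr at 37 C, after which ATP is quantified by luciferase luminescence.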

[14] = Cell Viability - LYMP2-007 (AID 979); conditions: LYMP2-007 lymphoblastoid cell viability; series mostly up to 92.2 µM;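 also: cells exposed to compound for 24 h before reading; nearly all actives have a fitted effect of over 60% in size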; also: potency is read from the fitted curve at half-maximal effect
Summary of the method: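 Acute toxicity is scored as a concentration-dependent fall in intracellular ATP in human lymphoblastoid cells treated 24 hr at 37 C, measured by luciferase luminescence; Hill-equation modelling yields AC50.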

[15] = Cell Viability - LYMP2-014 (AID 983); conditions: LYMP2-014 lymphoblastoid cells, viability qHTS; series mostly up to 92.2 µM;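 also: cells exposed to compound for 24 h at 37 °C; nearly all actives have a fitted effect of over 50% in size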; also: potency is read from the fitted curve at half-maximal effect
Summary of the method: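 Decrease in intracellular ATP after 24 hr treatment at 37 C, measured by luciferase luminescence, indicated cytotoxicity. Concentration-response data were fitted with the standard Hill equation to give AC50.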

[16] = Cell Viability - LYMP2-016 (AID 984); conditions: LYMP2-016 lymphoblastoid cell viability, qHTS; series mostly up to 92.2 µM;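 also: cells exposed to compound for 24 hours at 37 °C; nearly all actives have a fitted effect of over 55% in size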; also: potency is read from the fitted curve at half-maximal effect
Summary of the method: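 Cells were seeded at 2500 per well and rested 5 hr before a 24 hr compound exposure at 37 C. Viability was then gauged as cellular ATP by luciferase luminescence, with AC50 values fitted to the Hill equation.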

[17] = qHTS Assay for Identification of Small Molecule Inducers of Hypoxia Response (AID 2120; active = well fitted curve in the direction sought with a large enough effect in the signal ratio, with a control signal flat, not every such curve was filed as active; the % refers to the signal ratio; also: potency is read from the fitted curve at half-maximal effect); conditions: hypoxia response reporter cells, beta-lactamase ratio readout; series mostly up to 104 µM
Summary of the method: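 Induction of beta-lactamase reporter activity was measured in CellSensor HRE-bla ME-180 cells after 17 h compound treatment at 37 degrees C, using CCF4 substrate and the 460nm/530nm emission ratio to derive AC50 values.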

[18] = qHTS assay for small molecule agonists of the antioxidant response element (ARE) signaling pathway measured by Nrf2-dependant transcriptional activity - cell viability counter screen (AID 720653; active = well fitted curve in the direction sought with a large enough effect in the repeat runs; an effect the other way counts as inactive or inconclusive); conditions: ARE-bla HepG2 viability, CellTiter-Glo ATP luminescence, 16 h; hits give low values
Summary of the method: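 Cytotoxicity counter screen: intracellular ATP quantified by CellTiter-Glo luminescence in the same ARE-bla HepG2 plates, after 16 h compound exposure and a 2 h beta-lactamase substrate step.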

[19] = qHTS assay for cell viability of HEK293 cells (AID 743288); conditions: ATP luminescence (CellTiter-Glo), 18 h, hits give low values; also: nearly all actives have a fitted effect of over 50% in size
Summary of the method: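 HEK293 parental, 2,000 cells/well; ≥5 h pre-incubation 37 C; pintool compound addition; 18 h, 37 C; CellTiter-Glo 30 min RT; luminescence read.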

[20] = Cell Viability - LYMP1-003 - Assay at 40 hr (AID 964); conditions: LYMP1-003 lymphoblastoid viability; series mostly up to 92.2 µM; also: nearly all actives have a fitted effect of over 60% in size
Summary of the method: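 This qHTS cytotoxicity screen treats human lymphoblastoid cells (LYMP1-003) with compounds for 40 hr and quantifies cellular ATP via luciferase luminescence.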

SMILES | Potency [1] [µM] | Potency [2] | outcome [3] | outcome [4] | outcome [5] | Potency [6] | outcome [7] | outcome [8] | outcome [9] | Potency [10] | Potency [11] | Potency [12] | Potency [13] | Potency [14] | Potency [15] | Potency [16] | Potency [17] | max response [18] | max response [19] | Potency [20]
Cc1cc(N=Nc2ccccc2C)ccc1N | > 92 | > 92 µM | inactive | inactive | inactive | inactive | inactive | inactive | inactive | inactive | inactive | inactive | inactive | inactive | inactive | inactive | inactive | -2.89% and 2.65% | -13.3% and -11.6% | –
Cc1cc(C)cc(OP(=O)(Oc2cc(C)cc(C)c2)Oc2cc(C)cc(C)c2)c1 | > 92 | > 92 µM | inactive | inactive | inactive | inactive | inactive | inactive | inactive | inactive | inactive | inactive | inactive | inactive | inactive | inactive | inactive | -9.8% | -21.5% | inactive
Clc1cccc(Cl)c1 | > 92 | > 92 µM | inactive | inactive | inactive | inactive | inactive | inactive | inactive | inactive | inactive | inactive | inactive | inactive | inactive | inactive | inactive | -2.71% | -11.3% | inactive
Oc1c(Cl)c(Cl)cc(Cl)c1Cl | > 92 | > 92 µM | inactive | inactive | inactive | inactive | inactive | inactive | inactive | inactive | inactive | inactive | inactive | inactive | inactive | inactive | inactive | -2.21% | 1.93% | inactive
Nc1ccc(Cc2ccc(N)c(Cl)c2)cc1Cl | > 92 | > 92 µM | inactive | inactive | inactive | inactive | inactive | inactive | inactive | inactive | inactive | inactive | inactive | inactive | inactive | inactive | inactive | -8.13% | -12.3% | inactive
Brc1ccc(Oc2ccc(Br)cc2Br)c(Br)c1 | > 92 | > 92 µM | inactive | inactive | inactive | inactive | inactive | inactive | inactive | inactive | inactive | inactive | inactive | inactive | inactive | inactive | inactive | -0.481% | – | inactive
Cc1ccc(OP(=O)(Oc2ccc(C)cc2)Oc2ccc(C)cc2)cc1 | > 92 | > 92 µM | inactive | inactive | inactive | inactive | inactive | inactive | inactive | inactive | inactive | inactive | inactive | inactive | inactive | inactive | inactive | -0.985% and -5.89% | -12.3% and -24.8% | inactive
O=[N+]([O-])c1ccc(O)c([N+](=O)[O-])c1 | > 92 | > 92 µM | inactive | inactive | inactive | inactive | inactive | inactive | inactive | inactive | inactive | inactive | inactive | inactive | inactive | inactive | inactive | -10% | -1.57% | inactive
Oc1cc(Cl)c(Cl)c(Cl)c1 | – | 59.9 µM (active) | inactive | inactive | inactive | inactive | inactive | inactive | inactive | – | – | – | – | – | inactive | – | inactive | -10.7% | -15.1% | inactive
CN(C)c1ccc(N=Nc2ccccc2)cc1 | > 92 | > 92 µM | inactive | inactive | inactive | inactive | inactive | inactive | inactive | inactive | inactive | inactive | inactive | inactive | inactive | inactive | inactive | -5.92% | -8.55% | inactive
[C-]1=CC=CC1.[C-]1=CC=CC1.[Cl-].[Cl-].[Ti+4] | – | – | inactive | inactive | inactive | – | – | – | – | – | – | – | – | – | – | – | inactive | -7.58% | -17.8% | –
BrCC(Br)(Br)Br | > 92 | > 92 µM | inactive | inactive | inactive | – | inactive | inactive | inactive | 15.8 µM (active) | 20 µM (active) | – | 15.8 µM (active) | 12.6 µM (active) | – | – | inactive | – | – | inactive
Clc1ccc(C(c2ccccc2Cl)C(Cl)(Cl)Cl)cc1 (configuration not stated) | > 92 | > 92 µM | inactive | inactive | inactive | inactive | inactive | inactive | inactive | inactive | inactive | inactive | inactive | inactive | inactive | inactive | inactive | -11.9% and 2.81% | – | inactive
Oc1cc(Cl)c(Cl)c(Cl)c1Cl | – | 53.3 µM (active) | inactive | inactive | inactive | inactive | inactive | inactive | inactive | – | – | inactive | inactive | inactive | inactive | inactive | inactive | – | -11.3% | inactive
O=[N+]([O-])c1cccc(CCl)c1 | – | > 92 µM | inactive | inactive | inactive | – | inactive | inactive | inactive | – | – | inactive | inactive | – | inactive | inactive | inactive | -3.2% | -20.5% | inactive
N#C/C=C/C#N | – | > 92 µM | inactive | inactive | inactive | 31.6 µM (active) | inactive | inactive | inactive | 31.6 µM (active) | 39.8 µM (active) | 50.1 µM (active) | 25.1 µM (active) | 39.8 µM (active) | 39.8 µM (active) | 39.8 µM (active) | inactive | -28.1% | – | inactive
Nc1ccc(-c2ccc(N)c(Cl)c2)cc1Cl | – | > 92 µM | inactive | inactive | inactive | inactive | inactive | – | inactive | inactive | inactive | inactive | inactive | inactive | inactive | inactive | inactive | -14% and -8.08% | -8.22% and -17.1% | –
c1ccc2c(c1)ccc1cc3c(ccc4ccccc43)cc12 | – | – | – | – | – | – | – | – | – | – | – | – | – | – | – | – | 44.7 µM (active) | – | – | –
